High-throughput results as filed in PubChem.
In the library only some 6.9% were active in any assay of this set; here they are far more common.
GRIN3A LBD mod – binders of NR3A ligand-binding domain, primary screen, biophysical, differential scanning fluorimetry, uHTS | Tm shift relative to glycine control, % at 25 µM | actives 2.5% (n = 340,000) | Glutamate receptor ionotropic, NMDA 3A (GRIN3A) ligand-binding domain | NR3A LBD differential scanning fluorimetry, Tm shift; 0% = protein alone, 100% = glycine-bound protein;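 active = melting temperature shift of at least 10% of the positive control shift, at one fixed dose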
SKKanGAS inh – S. pyogenes SKKanGAS growth inhibitors in kanamycin, primary screen, streptokinase expression inhibitor project, SKKanGAS strain, BacTiter-Glo luminescence | AID 1662, 2009 | inhibition, % at 7.5 µM | 6 h | actives 1.3% (n = 300,000);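 active = mean replicate score, as percent of positive control median, at least 50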;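 also: strain carries kanamycin resistance gene driven by streptokinase promoter and grows in 40 µg/ml kanamycin; loss of luminescence reflects streptokinase promoter inhibition or plain growth inhibition; 0% = median of DMSO wells and 100% = positive control at its reference dose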
Mdm2-MdmX inh – inhibitors of human Mdm2-MdmX association, primary screen, cell-based, luminescence, split luciferase, SaOS-2, uHTS; Protein Mdm4 (Homo sapiens) + E3 ubiquitin-protein ligase Mdm2 (Homo sapiens), …; SaOS-2 split-luciferase Mdm2/MdmX complementation; inhibition, % at 8 µM; actives 3% (n = 330,000); AID 485346, 2010;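 active = inhibition of at least 50% at 8 µM in the primary screen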
Beta cell apopt – inhibitors of cytokine-induced beta cell apoptosis, primary screen, luminescence. AID 435005, 2010. actives 0.8% (n = 300,000). protection from apoptosis, % (test concentration not listed). INS-1E cytokine-induced death, ATP luminescence, 48 h; percent of positive-control rescue, neutral wells zero;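 active = Every replicate reaches about 75%, or at least half do and their mean reaches it too, limit read from the data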;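 also: 0% = cytokine-treated negative control wells and 100% = positive control rescue; higher means more ATP so stronger rescue from cytokine killing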
CSC inhib – cancer stem cell viability inhibitors, primary screen, luminescence | AID 2717, 2010 | inhibition, % at 7.5 µM | actives 1.1% (n = 300,000) | cancer stem cell-like cells viability; in the data active = inhibition above about 75%; tested in HMLE shEcad cells
MPTP inh – mitochondrial permeability transition pore inhibitors, primary screen, biochemical, isolated mouse mitochondria, absorbance; Ca2+ swelling absorbance, 30 min; inhibition, % at 10 µM; actives 1.4% (n = 360,000); AID 602449, 2012;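 active = inhibition of 50% or more, scaled per plate between neutral and stimulator controls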;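 also: 0% = DMSO wells given calcium and 100% = 1 mM EGTA wells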
An asterisk follows results filed as active; ? = inconclusive; · = no result shown.

SMILES	GRIN3A LBD mod	SKKanGAS inh	Mdm2-MdmX inh	Beta cell apopt	CSC inhib	MPTP inh
c1ccc(-c2noc(CC3CCCCC3)n2)nc1	-1	-4	-87	2	-8	0
COc1ccc(CN([C@H](C)CO)S(=O)(=O)N(Cc2ccccc2)[C@H](CO)C(C)C)cc1	-13	·	-13	-5	-5	0
CCC(=O)Nc1ccc(C(=O)Nc2ccc3c(c2)OCO3)cc1	2	0	7	5	-1	-3
Cc1ccc(NC(=O)C(OC(=O)c2ccc(NC(N)=O)cc2)c2ccccc2)cc1Cl (configuration not stated)	26*	?	12	-9	30	8
O=C1C=C(N2CCOCC2)c2cccc3cccc1c23	·	·	·	·	·	1
Cc1ccc(CNC(=S)Nc2ccc(NS(=O)(=O)c3ccc(C)cc3)cc2)cc1	23*	56*	43	2	11	2
COc1ccc(C=NNC(=S)NN=Cc2ccc(OC)c(OC)c2)cc1OC	-26	·	·	·	·	0
Cc1cccc(C(=O)NC(=S)NNC(=O)COc2ccc(Cl)cc2)c1	-4	62*	24	·	·	11
CCCC(c1nnnn1CC1CCCO1)N1CCN(c2cc(Cl)ccc2C)CC1 (configuration not stated)	4	-7	20	3	99*	-2
COc1ccc(NC(=O)c2c(N)no[n+]2[O-])cc1	-3	-2	-21	3	103*	-1
CC(C)c1c(C#N)c(N)nc(SCC(=O)c2cc3ccccc3oc2=O)c1C#N	1	14	26	-2	3	1
COc1ccc(C(O)(C(C)C)C(CN2CCOCC2)c2ccc(Cl)cc2)cc1 (configuration not stated)	5	-4	15	0	6	-2
O=C(CO/N=C/c1cccc([N+](=O)[O-])c1)Nc1ccc2ccccc2c1	13*	5	-31	-1	-17	0
Cc1cc(C)c2nc(N3C(=O)C(O)=C(C(=O)c4ccco4)C3c3ccco3)sc2c1 (configuration not stated)	-3	78*	-15	-2	13	1
CCN(CC)C(=O)C1=C(C)Nc2ncnn2C1c1cccnc1 (configuration not stated)	-2	8	26	-1	-8	-2
COc1ccc(CNC(=O)CN2C(=O)COc3ccc(S(=O)(=O)N4CCC(C)CC4)cc32)cc1	45*	-5	2	-1	-7	-1
COc1ccccc1N1CCN(c2nc(-c3ccccc3)cc(C(F)(F)F)n2)CC1	1	3	17	12	9	2
CCOC(=O)c1sc(NC(=O)c2sccc2C)cc1C	11*	3	-141	19	39	11
Cc1ccc(S(=O)(=O)Nc2ccc(C(=O)NCc3ccccn3)cc2)cc1	13*	7	24	-10	-19	2
O=C(/C=C/c1ccccc1)CCN1CCCCC1	0	·	·	·	·	-3
COc1cccc(C(N)c2nc(-c3csc4ccccc34)cs2)c1 (configuration not stated)	·	·	·	·	·	-2
Cc1ccc(C(=O)c2nc(C(=O)NCCO)nc3ccccc23)cc1	0	·	-4	-18	5	0
CN1CCN(CCCNC(=O)c2ccc(Cn3c(=S)[nH]c4ccc(Br)cc4c3=O)cc2)CC1	-2	-3	-30	-3	0	1
O=C(COC(=O)c1cc(=O)[nH]c2ccccc12)NCc1ccccc1Cl	1	·	1	-7	10	0
O=C(N/N=C/c1c[nH]c2ccccc12)c1cccc([N+](=O)[O-])c1	25*	-2	17	-3	14	0
SMILES	GRIN3A LBD mod	SKKanGAS inh	Mdm2-MdmX inh	Beta cell apopt	CSC inhib	MPTP inh
N#Cc1c(N)nc2c(c1-c1ccncc1)CCCCCC2	36*	-5	7	-1	-1	1
Cc1ccc(NC(=O)C[n+]2ccn(C3=C([O-])c4ccccc4C3=O)c2)cc1	-2	-6	-13	-2	-4	3
COCCCNCCOCCOc1c(OC)cccc1OC	1	4	-4	-1	-9	-2
COCCNC(=O)C(=O)NCC1OCCN1S(=O)(=O)c1ccc(F)cc1 (configuration not stated)	-1	5	7	-8	1	0
CCc1ccc(CNC(=O)c2ccc(OC)c(OC3CCN(C(C)C)CC3)c2)nc1	13*	3	27	·	-12	1
COc1cccc(C(O)c2nc(-c3cc4ccccc4o3)cs2)c1 (configuration not stated)	·	·	·	·	·	5
COc1cc(C(=O)Nc2ccc(NC(=O)C3CCCCC3)nc2)cc(OC)c1OC	-3	2	-11	·	·	-2
CCOC(=O)c1cnc(-c2ccccc2)nc1Oc1cccc(Cl)c1	14*	-9	-32	-1	3	-2
CC(=O)N1CCN(CC(=O)Nc2ccccc2Sc2ccc(Cl)cc2)CC1	1	8	-5	6	-11	2
COc1ccc(C(O)c2nc(-c3cc(F)cc(F)c3)cs2)cc1 (configuration not stated)	·	·	·	·	·	2
Cc1nn2c(N3CCN(C4CCCC4)CC3)cc(C(C)(C)C)nc2c1-c1ccccc1	13*	10	5	-8	22	1
O=C(CSc1ccc(Cl)cc1)NC1=NN(c2ccccc2)C(=O)C1	1	77*	-21	0	-3	0
O=C(O)COc1c(-c2ccco2)oc2ccccc2c1=O	2	-2	-14	0	-4	-1
CC(=O)Nc1ccc(OCC(O)CN2CCN(c3cc(Cl)ccc3C)CC2)cc1 (configuration not stated)	-1	-10	11	·	84*	-4
Cc1[nH]c2ccccc2c1/C=N/NC(=O)c1cccc(Br)c1	16*	-6	8	-4	-10	0
COc1cc(OC)cc(N(C(=O)c2ccco2)C(C(=O)NC2CCCC2)c2ccc(N(C)C)cc2)c1 (configuration not stated)	2	-4	20	-8	13	-1
CCc1ccc(S(=O)(=O)NCc2csc(-c3ccccc3)n2)s1	-2	-4	23	-10	-3	-4
Cc1cccnc1C(c1ccc(F)cc1)N(C)C(=O)C1CCN(CCOc2ccc(Cl)cc2Cl)CC1 (configuration not stated)	·	·	·	·	·	3
CCc1ccc(/C=C2/SC(=S)N(CCCC(=O)Nc3ccccc3C(=O)O)C2=O)cc1	5	52*	11	-2	8	3
COc1ccc(C(=O)NC(=S)N(Cc2ccccc2)Cc2ccccc2)cc1	-10	96*	30	21	29	3
Cc1ccc(OCCCC(=O)Nc2ccc(S(=O)(=O)N3CCOCC3)cc2)cc1	28*	·	8	-4	·	2
O=C(NCCc1ccc(C(F)(F)F)cc1)C1CCC(=O)N(CCc2cccc(F)c2)C1 (configuration not stated)	14*	-12	25	3	-11	0
